Sampled rows, rich in hits. Any-hit rate of the full collection: about 12%.
G9a inh: G9a (human) methyltransferase inhibition. actives 8.8% (n = 350,000). G9a H3K9 monomethylation, AlphaScreen, 2 h. Q96KQ7. Potency, µM (titrated, usually from 102 µM), inactives show top-dose activity, negative = inhibition, most hits filed as inhibitors; further: on the % scale 0 is the no-effect control and ±100 the full control effect; nearly all actives have a fitted effect of over 75% in size
Target sequence (Q96KQ7 913-1193 limits assumed): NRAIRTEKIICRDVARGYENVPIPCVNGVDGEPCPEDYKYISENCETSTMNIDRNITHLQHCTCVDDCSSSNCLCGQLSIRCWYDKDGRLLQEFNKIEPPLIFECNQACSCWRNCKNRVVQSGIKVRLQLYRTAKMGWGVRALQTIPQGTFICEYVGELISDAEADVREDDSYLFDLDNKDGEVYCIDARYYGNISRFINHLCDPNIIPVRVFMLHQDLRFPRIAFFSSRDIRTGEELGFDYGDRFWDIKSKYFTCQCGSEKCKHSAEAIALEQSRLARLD
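Step 1: enzyme (final 20 nM) with compound, 15 min RT. Step 2: substrate peptide 500 nM and SAM 20 uM, 2 h RT. Step 3: anti-H3K9me1 antibody and AlphaScreen beads, 10 min, then plate read.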
L3MBTL1 inh: L3MBTL1 (human) inhibition | Q9Y468 | actives 0.66% (n = 230,000) | AID 485360 | Potency, µM (titrated, usually from 57.1 µM), inactives show at the highest dose activity, negative = inhibition, actives largely listed as inhibitors | AlphaScreen L3MBTL1–H3K9me1 peptide binding; further: on the % scale 0 is the no-effect control and ±100 the full control effect; nearly all actives have a fitted effect of over 60% in size
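AlphaScreen assay: L3MBTL1 (50 nM final) was preincubated 30 min at room temperature with biotinylated H3(1-15)K9me1 peptide (75 nM final), then 30 min with library compounds; streptavidin donor and nickel chelate acceptor beads (10 ug/mL final) added, 30 min dark.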
HP1b binding inh: inhibitors of HP1-beta chromodomain binding to methylated histone tails; P83916; AlphaScreen HP1-beta / biotin-H3K9me3 peptide binding; Potency, µM (series often up to 114 µM), for the others: at the top dose activity change, negative = inhibition, most hits filed as inhibitors; actives 0.56% (n = 390,000); further: nearly all actives have a fitted effect of over 70% in size
Target sequence (P83916 whole entry, looked up): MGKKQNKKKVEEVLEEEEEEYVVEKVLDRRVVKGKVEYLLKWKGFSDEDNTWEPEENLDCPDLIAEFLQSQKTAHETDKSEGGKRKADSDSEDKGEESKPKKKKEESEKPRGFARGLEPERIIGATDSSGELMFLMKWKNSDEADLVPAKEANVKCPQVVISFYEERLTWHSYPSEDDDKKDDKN
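HP1-beta protein (50 nM final) preincubated 30 min at room temperature with biotinylated H3(1-18)K9me3 peptide (50 nM) in PBS pH 7.4, 0.01% Tween-20, then compound added for 30 min. AlphaScreen streptavidin donor/nickel chelate acceptor beads (10 ug/mL final), 30 min dark, luminescence read.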
Sfp inh: blocks B. subtilis Sfp PPTase activity | Q9F4F7 | Biochemical Sfp PPTase activity, qHTS | actives 3.5% (n = 310,000) | AID 1490 | Potency, µM, inactives show largest response in the series, negative = inhibition, usual class: inhibitors;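 further: the enzyme is Sfp with the accession as filed and its product quenches rhodamine fluorescence; 0% = enzyme reaction without inhibitor and -100% = no enzyme wells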
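Step 1, compound plus 15 nM Sfp-PPTase, 15 min, room temperature. Step 2, add rhodamine-CoA (5 uM) and BHQ-2-YbbR (12.5 uM). Step 3, read 525/598 nm fluorescence at 0 and 30 min.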
JMJD2A Tudor: JMJD2A Tudor domain (human) inhibition | O75164 | Potency, µM (titrated, usually from 114 µM), without a hit: at the top dose activity change, negative = inhibition, hits mostly inhibitors | actives 4.4% (n = 390,000) | AlphaScreen JMJD2A-Tudor / H3K4me3 peptide binding | AID 504339; further: on the % scale 0 is the no-effect control and ±100 the full control effect; nearly all actives have a fitted effect of over 50% in size
BAZ2B block: BAZ2B (human) inhibition; Potency, µM (doses to about 114 µM), for inactives: at the highest dose activity change, negative = inhibition, actives largely listed as inhibitors; AlphaScreen BAZ2B-H3K14Ac peptide displacement; AID 504333; actives 4.4% (n = 360,000); further: on the % scale 0 is the no-effect control and ±100 the full control effect; nearly all actives have a fitted effect of over 60% in size
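Complex of BAZ2B and biotin-H3K14Ac (50 nM apiece) forms over 30 min at RT, then faces library compounds up to 110 uM for another 30 min; AlphaScreen beads added, 20 min dark incubation, luminescence read.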
Numbers without * were called inactive; [ ] = another dose, or the depositor's remark. The call rests on the fitted dose curve; in most records, active means well fitted curve in the direction sought with a large enough effect; inconclusive means small, poorly fitted or top-dose-only effect, or another doubt; inactive means no such curve, though single readings can be large; an effect the other way counts as inactive or inconclusive. Potency means the concentration at half of the fitted maximal effect.

CCOC(=O)C1CCN(Cc2ccccn2)CC1 was read as G9a inh 1.8µM*, L3MBTL1 inh 1%, Sfp inh inconclusive and BAZ2B block 50µM*.
For S=C(NCc1ccccn1)Nc1cccc(Cl)c1 the results were G9a inh 17%[0.501 µM], L3MBTL1 inh 0%, HP1b binding inh 12%, Sfp inh 6%, JMJD2A Tudor inconclusive and BAZ2B block -3%.
Screening COc1ccccc1N1CCN(C(=O)COc2ccc(Cl)cc2Br)CC1 returned G9a inh -51%[59 µM], L3MBTL1 inh -9%, HP1b binding inh 32%, Sfp inh -20% and JMJD2A Tudor -18%.
Cc1oc2ncn(C)c(=O)c2c1C(=O)NCc1ccc(Cl)cc1 was read as G9a inh 0%[59 µM], HP1b binding inh 21%, JMJD2A Tudor 7% and BAZ2B block -7%[57.1 µM].
`CCN(C(=O)COC(=O)CSc1ccc([N+](=O)[O-])cc1)C1CCS(=O)(=O)C1` (stereo unspecified) gave G9a inh 18%, HP1b binding inh 50µM*, Sfp inh 14%, JMJD2A Tudor 35µM* and BAZ2B block -5%.
For Cc1c(C(=O)Nc2ccc(Nc3ccccc3)cc2)cccc1[N+](=O)[O-] the results were G9a inh 40µM*, HP1b binding inh -21%, Sfp inh 2%, JMJD2A Tudor inconclusive and BAZ2B block inconclusive.
O=C(CCN1CCCCC1)c1ccccc1 was read as G9a inh inconclusive, HP1b binding inh 30%, Sfp inh 2%, JMJD2A Tudor -11% and BAZ2B block 29%.
For Cc1nnc(SCc2c(Cl)cccc2[N+](=O)[O-])s1 the results were G9a inh inconclusive, L3MBTL1 inh -5%, HP1b binding inh 42%, Sfp inh 22%, JMJD2A Tudor -2% and BAZ2B block -24%.
OC(COc1ccccc1F)CN1CCC(Cc2ccccc2)CC1 (stereo unspecified) was read as L3MBTL1 inh 0%, HP1b binding inh 27%, Sfp inh -2%, JMJD2A Tudor -15% and BAZ2B block -1%.
NS(=O)(=O)c1ccc(CCNCC(=O)NC2CC2)cc1 was read as G9a inh 50µM*, L3MBTL1 inh 6%, HP1b binding inh inconclusive, Sfp inh -1%, JMJD2A Tudor 4.5µM* and BAZ2B block inconclusive.
For COc1ccccc1NC(=O)N1CCOc2ccccc21 the results were G9a inh -32%[59 µM], HP1b binding inh 12%, JMJD2A Tudor -27% and BAZ2B block -16%.
`O=c1c(-c2ccccc2)nc2cnc(Oc3cccc(Cl)c3)nc2n1C1CC1` gave G9a inh 0%[0.501 µM] and Sfp inh -5%.
`COc1cc(CN2CCc3c([nH]c4ccccc34)C2)cc(OC)c1` gave G9a inh 32µM*, L3MBTL1 inh -7%, HP1b binding inh inconclusive, Sfp inh 2%, JMJD2A Tudor 7.9µM* and BAZ2B block 35µM*.
COc1cc(C(C[N+](=O)[O-])c2c(N)n(C)c(=O)n(C)c2=O)ccc1O (stereo unspecified) was read as G9a inh 50µM*, L3MBTL1 inh 6%, HP1b binding inh -4%, Sfp inh -2%, JMJD2A Tudor -9% and BAZ2B block -27%.
Screening O=S(=O)(c1ccc(Cl)cc1)c1ccccn1 returned G9a inh 15%, L3MBTL1 inh -1%, HP1b binding inh 17%, Sfp inh -11%, JMJD2A Tudor -11% and BAZ2B block 9%.
COc1ccc(N2CCN(C(=O)c3cc(-c4cc(OC)ccc4OC)nc4ccccc34)CC2)cc1 was read as G9a inh 25µM*, HP1b binding inh inconclusive, Sfp inh -1%, JMJD2A Tudor 35µM* and BAZ2B block 11µM*.

Screens as filed in PubChem.
